# According to PubChem BioAssay (NCATS):
# A number with no mark means an inactive call. Results filed as inconclusive are left out. Activity calls are given as the source filed them. Unless noted, calls follow the shape of the dose curve; as a rule, active = well fitted curve in either direction with a large enough effect (not every such curve was filed as active); inconclusive = small, poorly fitted or top-dose-only effect, or another doubt; inactive = flat fitted curve, though single readings scatter.
# Tested on: not listed separately
# Experiment: Cell Viability - SK-N-SH (AID 435; calls by dose curve;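 also: potency is read from the fitted curve at half-maximal effect; compound exposure lasted 40 h at 37 °C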)
# Conditions: SK-N-SH neuroblastoma cell viability qHTS
# Method in brief: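 SK-N-SH neuroblastoma cells (1500/well) treated 40 h at 37 °C in complete medium; viability read as cellular ATP by CellTiter-Glo luminescence. Normalized to DMSO and 100 uM tamoxifen; AC50 from Hill fits of qHTS concentration-response.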
row,Structure (SMILES),Potency [µM]
1,CCC(O)OC(O)CC (stereo unspecified),> 92
2,C=Cc1ccccc1Cl,> 92
3,c1ccc2c(c1)c1cccc3ccc4cccc2c4c31,> 92
4,Cc1cccc([N+](=O)[O-])c1C,> 92
5,CCO,> 92
6,c1ccc2c(c1)[nH]c1ccccc12,> 92
7,CN(C)C=O,> 92
8,Cc1ccc(N)c([N+](=O)[O-])c1,> 92

# Tested on: not listed separately
# Experiment: NFAT Signaling Pathway (AID 444);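 also: carbachol stimulus at about its EC50 of 1 µM final; % is scaled to controls: 0 for no effect and ±100 for the full control effect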
# Conditions: Jurkat NFAT-bla M1, carbachol, beta-lactamase ratio, 5 h; at 7.69 µM (top of the series) unless noted
# Method in brief: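 Read-out: CCF4 FRET ratio (460 nm/530 nm) after 1 h RT dye loading, used for %activity and AC50 from titration series. Cells: Jurkat NFAT-β-lactamase/M1 line, treated with compound plus 1 uM carbachol for 5 h, 37 °C.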
row,Structure (SMILES),"activity change, negative = inhibition [%]"
1,COc1ccccc1-c1nc(NC2CC2)c2ccccc2n1,-13.9
2,CCNc1ncc2ncc(=O)n(Cc3ccc(F)cc3)c2n1,3
3,Cc1ccccc1-c1ccc2ncnc(NCCN3CCOCC3)c2c1,-0.729
4,CCNc1ncc2nc(CCc3ccccc3)c(=O)n(C3CC3)c2n1,11.9
5,CN1CCN(c2nc(-c3cccnc3)nc3ccccc23)CC1,11.1
6,CN(C)C(=O)c1ccc(-c2nc(Nc3ccccc3)c3ccccc3n2)cc1,2.53
7,COc1cccc(Cn2c(=O)cnc3cnc(N(C)C)nc32)c1,-0.24
8,COc1cccc(-c2nc(NCc3cccnc3)c3ccccc3n2)c1,27.1
9,COCCn1c(=O)c(-c2cccc(C#N)c2)nc2cnc(Oc3cccc(Cl)c3)nc21,-4.85
10,CN1CCN(c2nc(-c3ccoc3)nc3ccccc23)CC1,-2.81
11,CN(C)c1nc(-c2cccc(NS(C)(=O)=O)c2)nc2ccccc12,10.8

# Tested on: not listed separately
# Experiment: Stat Signaling Pathway (AID 446);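 also: ME-180 cervical cancer cells given 40 pM IL-6 alongside compound; SIE-controlled beta-lactamase reporter measured as 460/530 nm FRET emission ratio; % is scaled to controls: 0 for no effect and ±100 for the full control effect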
# Conditions: ME-180 (cervical carcinoma) SIE beta-lactamase reporter, IL-6 stimulated, 5 h; series mostly up to 7.69 µM; activity, negative = inhibition: at the top concentration
# Method in brief: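 Overnight-plated ME-180 cells bearing a STAT Inducible Element beta-lactamase reporter; 5 h co-exposure to compound and 40 pM IL-6; values normalized to 300 pM IL-6 and 125 nM JAK inhibitor controls.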
row,Structure (SMILES),"activity, negative = inhibition [%]"
1,COc1ccccc1-c1nc(NC2CC2)c2ccccc2n1,16.6
2,COc1ccc2[nH]cc(CCNc3ncnc4ccc(-c5cccc(C#N)c5)cc34)c2c1,-10.7
3,Cc1ccccc1-c1ccc2ncnc(NCCN3CCOCC3)c2c1,-5.84
4,COc1ccccc1CNc1nc(-c2ccc(C(=O)N(C)C)cc2)nc2ccccc12,-28.6
5,COc1ccc2[nH]cc(CCNc3ncncc3-c3ccccc3C(F)(F)F)c2c1,-12
6,CCNc1ncc2nc(CCc3ccccc3)c(=O)n(C3CC3)c2n1,-10
7,CN(C)C(=O)c1ccc(-c2nc(Nc3ccccc3)c3ccccc3n2)cc1,-7.41
8,COc1cccc(Cn2c(=O)cnc3cnc(N(C)C)nc32)c1,0.507
9,COc1cccc(-c2nc(NCc3cccnc3)c3ccccc3n2)c1,-15.9
10,COCCn1c(=O)c(-c2cccc(C#N)c2)nc2cnc(Oc3cccc(Cl)c3)nc21,-13.2
11,CN1CCN(c2nc(-c3ccoc3)nc3ccccc23)CC1,3.84
12,CN(C)c1nc(-c2cccc(NS(C)(=O)=O)c2)nc2ccccc12,5.62

# Molecular target: Glucocorticoid receptor (Homo sapiens) (UniProt P04150)
# Experiment: GR-GFP Redistribution (AID 450;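 active = compounds whose dose series gives a full or clear partial fitted curve of increased nuclear translocation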; also: potency is read from the fitted curve at half-maximal effect)
# Conditions: U2OS GR-GFP nuclear translocation, laser cytometry, 2 h
# Glucocorticoid receptor (Homo sapiens), sequence (P04150 whole entry, looked up): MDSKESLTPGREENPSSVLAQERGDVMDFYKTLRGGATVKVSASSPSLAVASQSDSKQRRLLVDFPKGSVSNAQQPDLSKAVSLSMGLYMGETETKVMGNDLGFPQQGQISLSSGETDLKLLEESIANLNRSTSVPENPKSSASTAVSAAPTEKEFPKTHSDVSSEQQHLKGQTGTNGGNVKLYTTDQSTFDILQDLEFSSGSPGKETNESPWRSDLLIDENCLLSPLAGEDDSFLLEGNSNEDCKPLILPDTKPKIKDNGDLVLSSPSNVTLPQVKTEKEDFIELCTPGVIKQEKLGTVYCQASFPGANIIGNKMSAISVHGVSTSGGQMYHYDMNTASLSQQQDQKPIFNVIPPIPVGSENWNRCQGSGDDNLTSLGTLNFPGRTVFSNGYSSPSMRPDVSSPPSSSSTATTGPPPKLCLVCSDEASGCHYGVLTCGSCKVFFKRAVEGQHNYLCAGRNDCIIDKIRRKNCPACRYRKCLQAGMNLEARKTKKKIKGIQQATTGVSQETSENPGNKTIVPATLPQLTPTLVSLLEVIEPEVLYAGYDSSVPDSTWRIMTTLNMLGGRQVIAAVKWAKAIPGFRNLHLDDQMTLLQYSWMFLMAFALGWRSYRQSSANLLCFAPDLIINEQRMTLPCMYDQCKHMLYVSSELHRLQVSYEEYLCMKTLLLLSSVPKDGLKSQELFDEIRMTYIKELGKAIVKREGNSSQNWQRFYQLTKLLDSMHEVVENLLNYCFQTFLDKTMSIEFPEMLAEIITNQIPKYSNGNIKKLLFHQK
row,Structure (SMILES),Potency [µM]
1,COc1ccccc1-c1nc(NC2CC2)c2ccccc2n1,> 46
2,CCNc1ncc2ncc(=O)n(Cc3ccc(F)cc3)c2n1,> 9.22
3,COc1ccc2[nH]cc(CCNc3ncncc3-c3ccccc3C(F)(F)F)c2c1,> 46
4,CCNc1ncc2nc(CCc3ccccc3)c(=O)n(C3CC3)c2n1,> 9.22
5,CN(C)C(=O)c1ccc(-c2nc(Nc3ccccc3)c3ccccc3n2)cc1,> 46
6,COc1cccc(Cn2c(=O)cnc3cnc(N(C)C)nc32)c1,> 9.22
7,COCCn1c(=O)c(-c2cccc(C#N)c2)nc2cnc(Oc3cccc(Cl)c3)nc21,> 9.22
8,CN1CCN(c2nc(-c3ccoc3)nc3ccccc23)CC1,> 46
9,CN(C)c1nc(-c2cccc(NS(C)(=O)=O)c2)nc2ccccc12,> 46

# Molecular target: Glucocorticoid receptor (Homo sapiens) (UniProt P04150)
# Experiment: GR-EFC Redistribution (AID 451; calls by dose curve; also: potency is read from the fitted curve at half-maximal effect)
# Conditions: CHO-K1 GR-EFC translocation, beta-gal luminescence, 2 h
# Method in brief: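 Translocation of GR-ED fusion to nuclear EA restores b-gal, read by luminescence after 1 h room-temperature detection. Engineered CHO-K1 biosensor cells, 1,000/well, exposed 2 h at 37 C to titrations up to 46 uM final.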
row,Structure (SMILES),Potency [µM]
1,COc1ccccc1-c1nc(NC2CC2)c2ccccc2n1,> 46
2,COc1ccc2[nH]cc(CCNc3ncnc4ccc(-c5cccc(C#N)c5)cc34)c2c1,> 46
3,CCNc1ncc2ncc(=O)n(Cc3ccc(F)cc3)c2n1,> 46
4,COc1ccccc1CNc1nc(-c2ccc(C(=O)N(C)C)cc2)nc2ccccc12,> 46
5,COc1ccc2[nH]cc(CCNc3ncncc3-c3ccccc3C(F)(F)F)c2c1,> 46
6,CCNc1ncc2nc(CCc3ccccc3)c(=O)n(C3CC3)c2n1,> 46
7,CN1CCN(c2nc(-c3cccnc3)nc3ccccc23)CC1,> 46
8,CN(C)C(=O)c1ccc(-c2nc(Nc3ccccc3)c3ccccc3n2)cc1,> 46
9,COc1cccc(Cn2c(=O)cnc3cnc(N(C)C)nc32)c1,> 46
10,COc1cccc(-c2nc(NCc3cccnc3)c3ccccc3n2)c1,> 46
11,COCCn1c(=O)c(-c2cccc(C#N)c2)nc2cnc(Oc3cccc(Cl)c3)nc21,> 46

# Molecular target: Mitogen-activated protein kinase 10 (Mus musculus) (UniProt Q61831)
# Experiment: JNK3 AlphaScreen Assay (AID 530);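 also: kinase came from lysate of stimulated human HepG2 cells; signal reports phosphorylation of biotinylated GST-cJun 1-79 at Ser73 with 10 µM ATP; % is scaled to controls: 0 for no effect and ±100 for the full control effect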
# Conditions: JNK3 lysate, c-Jun phosphorylation; series mostly up to 57.1 µM; activity change, negative = inhibition: at the top concentration
# Method in brief: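 Kinase buffer: 20 mM Tris-HCl pH 7.6, 10 mM MgCl2, 1 mM DTT, 0.1 mM Na3VO4, 0.01% Tween-20; ATP 10 uM. Substrate biotin-GST-cJun(1-79), enzyme from activated HepG2 lysates. Detection by Ser73 phospho-antibody AlphaScreen.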
Structure (SMILES),"activity change, negative = inhibition [%]",Potency
CCCN(CCC)C(=O)SCC,22.9,–
COc1ccccc1-c1nc(NC2CC2)c2ccccc2n1,-2.4,–
COc1ccc2nc(N)sc2c1,-8.53,–
ClCCCl,15.4,–
COc1ccc2[nH]cc(CCNc3ncnc4ccc(-c5cccc(C#N)c5)cc34)c2c1,-4.6,–
CCC(O)OC(O)CC (stereo unspecified),–,inactive
CCNc1ncc2ncc(=O)n(Cc3ccc(F)cc3)c2n1,1.33,–
C=Cc1ccccc1Cl,11,–
c1ccc2c(c1)c1cccc3ccc4cccc2c4c31,22.1,–
Cc1cccc([N+](=O)[O-])c1C,-2.01,–
CCCCCCCCO,8.3,–
CC(C)=CCCC(C)CCO (stereo unspecified),26.5,–
O=[N+]([O-])c1cccc(Cl)c1Cl,-0.537,–
CCO[Si](CCCN)(OCC)OCC,8.91,–
Clc1cc(Cl)c(Cl)cc1Cl,0.821,–
CCO,4.88,–
C=CC(=O)OCCOCCOCCOCCOC(=O)C=C,–,inactive
Clc1cc(Cl)c(Cl)c(Cl)c1Cl,21.9,–
CCCCC(CC)CN (stereo unspecified),–,inactive
O=NO,–,inactive

Structure (SMILES),"activity change, negative = inhibition [%]",Potency
c1ccc2c(c1)[nH]c1ccccc12,13.2,–
OCCNCCO,6.69,–
Cc1ccccc1-c1ccc2ncnc(NCCN3CCOCC3)c2c1,1.64,–
Nc1ccc(Cl)cc1Cl,-7.24,–
COc1ccccc1CNc1nc(-c2ccc(C(=O)N(C)C)cc2)nc2ccccc12,-7.17,–
COc1ccc2[nH]cc(CCNc3ncncc3-c3ccccc3C(F)(F)F)c2c1,-12.2,–
CCNc1ncc2nc(CCc3ccccc3)c(=O)n(C3CC3)c2n1,0.378,–
CCC(C)c1ccccc1O (stereo unspecified),–,inactive
CN1CCN(c2nc(-c3cccnc3)nc3ccccc23)CC1,-3.77,–
CC1=CC(C)(C)Nc2ccccc21,–,inactive
CN(C)C(=O)c1ccc(-c2nc(Nc3ccccc3)c3ccccc3n2)cc1,4.14,–
COc1cccc(Cn2c(=O)cnc3cnc(N(C)C)nc32)c1,17.7,–
CN(C)C=O,–,inactive
Cc1ccc(N)c([N+](=O)[O-])c1,11.6,–
CCCCOCCO,-6.16,–
COc1cccc(-c2nc(NCc3cccnc3)c3ccccc3n2)c1,-14.4,–
COCCn1c(=O)c(-c2cccc(C#N)c2)nc2cnc(Oc3cccc(Cl)c3)nc21,-5.09,–
CN1CCN(c2nc(-c3ccoc3)nc3ccccc23)CC1,1.01,–
CC(=O)OC/C=C(\C)CCC=C(C)C,-0.163,–
CN(C)c1nc(-c2cccc(NS(C)(=O)=O)c2)nc2ccccc12,1.74,–
